Test results published in the antibiotic and cytotoxicity screens of Wong et al. (2023).
Screen size: about 39,000 compounds; about 500 (1.3%) were called active. What follows is part of a selection rich in actives, with near analogues and random picks from the rest.

The compounds below were run on S. aureus RN4220 (assay: growth inhibition call (relative growth <= 0.2)). Conditions: 50 µM.

Growth inhibition call, inactive:
C[C@@H]1CN([C@@H](C)CO)C(=O)Cc2cc(NC(=O)C3CC3)ccc2O[C@@H]1CN(C)C(=O)Nc1ccc2c(c1)OCO2
Cc1ccc(S(=O)(=O)N(C)C[C@@H]2Oc3ccc(NC(=O)NC(C)C)cc3CC(=O)N([C@H](C)CO)C[C@@H]2C)cc1
Cc1noc(C)c1NC(=O)N(C)C[C@@H]1Oc2ccc(NC(=O)C3CC3)cc2CC(=O)N([C@H](C)CO)C[C@H]1C
CCOc1nc2cccc(C(=O)OC(C)OC(=O)OC3CCCCC3)c2n1Cc1ccc(-c2ccccc2-c2nnn[nH]2)cc1 (stereo not given)
CCCCCCCc1c(C)c(O)cc2c1[nH]c1ccccc12
Cc1cccnc1[C@@H](NC(=O)C1CCN(Cc2ccc(Oc3ccccc3)cc2)CC1)c1ccc(F)cc1
O=C(C[C@@H]1CC[C@H]2[C@@H](COC[C@H](O)CN2S(=O)(=O)c2ccc(Cl)cc2)O1)NCC1CCCCC1
Cc1nccn1-c1ccc(CN)cc1
Cc1noc(C)c1S(=O)(=O)N(C)C[C@@H]1OCCCC[C@@H](C)Oc2ccc(NS(=O)(=O)c3cn(C)cn3)cc2C(=O)N([C@@H](C)CO)C[C@H]1C
CN[C@@H](C)C(=O)N[C@H]1CN(C(=O)CC(C)C)CC[C@H]2CC[C@@H](C(=O)NC(c3ccccc3)c3ccccc3)N2C1=O
O=C(O)c1cnc(N2CCCC2)nc1
Cn1cnc(S(=O)(=O)N[C@H]2C=C[C@@H](CC(=O)NCC3CC3)O[C@H]2CO)c1
CC1COc2c(C3(N)CC3)c(F)cc3c(=O)c(C(=O)O)cn1c23.CS(=O)(=O)O (stereo not given)
CCC(=O)Nc1ccc(Cl)cc1
CC(C)NC(=O)N(C)C[C@H]1Oc2ccc(NC(=O)Cc3ccccc3)cc2C(=O)N([C@H](C)CO)C[C@@H]1C
CCCCOC(=O)[C@@H](N)CCC(=O)O
COc1ccc(C#Cc2ccc3c(c2)[C@]2(C(=O)N3)[C@H](c3ccc(O)cc3)N3[C@H](c4ccccc4)[C@H](c4ccccc4)OC(=O)[C@H]3[C@@H]2C(=O)O)cc1
O=C1NC2=C(C(=O)OC2)[C@H](c2ccccc2)N1
O=c1[nH]c(=O)c2cc(Br)ccc2[nH]1
Cn1cnc(S(=O)(=O)N2C[C@H](O)COC[C@H]3O[C@H](CC(=O)NC4CCC4)CC[C@@H]32)c1
C[C@H]1CN([C@@H](C)CO)S(=O)(=O)c2ccc(C#CCN(C)C)cc2O[C@H]1CN(C)Cc1cccnc1
C[C@H](CO)N1C[C@H](C)[C@H](CN(C)Cc2ccc3c(c2)OCO3)OCCCC[C@H](C)Oc2ccc(NC(=O)CCC(F)(F)F)cc2C1=O
COc1ccc(NC(=O)Nc2ccc3c(c2)C(=O)N([C@@H](C)CO)C[C@@H](C)[C@H](CN(C)Cc2ccc(C(=O)O)cc2)OCCCC[C@H](C)O3)cc1
CC[C@@]1(O)C[C@H](O[C@H]2C[C@H](N(C)C)[C@H](O[C@H]3C[C@H](O)[C@H](O[C@H]4CCC(=O)[C@H](C)O4)[C@H](C)O3)[C@H](C)O2)c2c(cc3c(c2O)C(=O)c2c(O)cccc2C3=O)[C@H]1C(=O)OC
O=C(C[C@@H]1CC[C@H]2NC[C@H](O)COC[C@@H]2O1)NCCN1CCCCC1
COc1ccc2c3c(n(c2c1)C)[C@@H](CO)N(Cc1ccccc1F)C[C@]13CN(C1)C(=O)C1CCOCC1
O=C(/C=C/c1ccc(CNc2ccc([C@H]3O[C@@H](CSc4ccncc4)C[C@H](c4ccccc4)O3)cc2)cc1)NO
O=C(Cn1cc(CN2C(=O)COC[C@H]2c2ccccc2)nn1)N1CCC2(CC1)C(=O)NCN2c1ccccc1
O=C(NCCO)c1nc(NCCO)c2ccccc2n1
C[C@@H]1CN([C@H](C)CO)C(=O)c2cc(NC(=O)CCCN(C)C)ccc2O[C@H]1CN(C)S(=O)(=O)c1cccs1
C[C@@H]1CN([C@H](C)CO)C(=O)c2cccc(NS(=O)(=O)c3ccccc3)c2O[C@H]1CN(C)C(=O)Nc1cccc2ccccc12
COC(=O)c1cn(CCNC(=O)[C@@H](NS(=O)(=O)c2ccc(C)cc2)C(C)C)nn1
CNc1ncnc2c1ncn2[C@@H]1O[C@H](CO)[C@@H](O)[C@H]1O
C[C@@H]1CN([C@H](C)CO)C(=O)Cc2cc(NC(=O)Nc3ccc4c(c3)OCO4)ccc2O[C@H]1CN(C)C(=O)Nc1ccc(C(F)(F)F)cc1
COc1ccc(S(=O)(=O)N2C[C@H](O)COC[C@H]3O[C@H](CC(=O)NCCN4CCCCC4)CC[C@@H]32)cc1
COc1ccc(NC(=O)Nc2cccc3c2O[C@@H](CN(C)C(=O)Nc2ccc(C(F)(F)F)cc2)[C@@H](C)CN([C@@H](C)CO)C3=O)cc1
COCCC(=O)N1CCC2(CC1)COC2
C[C@H](CO)N1C[C@H](C)[C@@H](CN(C)Cc2ccc(Oc3ccccc3)cc2)Oc2ccc(NC(=O)c3ccncc3)cc2C1=O
COc1ccc(CN(C)C[C@@H]2Oc3ccc(NC(=O)Nc4ccc(C(F)(F)F)cc4)cc3CC(=O)N([C@H](C)CO)C[C@@H]2C)cc1
COc1ccccc1CNC(=O)C[C@@H]1CC[C@H]2[C@@H](COC[C@@H](O)CN2C(=O)Nc2ccc(Cl)cc2)O1
CC(C)(C)S(=O)N1Cc2cc(C(=O)N[C@@H]3CCN(Cc4ccccc4)C3)nc(-c3cccc(C#CCC4CCCC4)c3)c2[C@H]1CCO (stereo not given in full)
Cc1ccc(S(=O)(=O)Nc2ccc3c(c2)C(=O)N([C@@H](C)CO)C[C@H](C)[C@@H](CN(C)CC2CCCCC2)OCCCC[C@H](C)O3)cc1
O=C(C[C@H]1CC[C@H]2[C@@H](COC[C@@H](O)CN2C(=O)Nc2ccc(Cl)c(Cl)c2)O1)NCc1ccc(Cl)c(Cl)c1
NNC(=O)[C@@H]1C(c2ccccc2)[C@H]1C(=O)NN (stereo not given in full)
COCCOC(=O)N1C(=O)[C@@]2(c3cc(C#CCC(C(=O)OC)C(=O)OC)ccc31)[C@H](C(=O)N1CCCCCCC1)[C@H]1C(=O)O[C@H](c3ccccc3)[C@H](c3ccccc3)N1[C@@H]2c1ccc(OCCO)cc1
COc1ccc2c3c(n(c2c1)C)[C@@H](CO)N(Cc1ccccc1)C[C@]13CCN(CC1)C(=O)c1ccccc1F
CCCCN(CCCC)CCCOC(=O)c1ccc(N)cc1.O=S(=O)(O)O
NNC(=O)c1cc(=S)nc[nH]1
COc1ccccc1CNC(=O)C[C@@H]1CC[C@H]2[C@@H](COC[C@H](O)CN2C(=O)Nc2ccc(F)cc2)O1
C[C@H]1CCCCO[C@H](CN(C)S(=O)(=O)c2ccc(Cl)cc2)[C@@H](C)CN([C@@H](C)CO)C(=O)c2cc(NC(=O)Nc3ccc4c(c3)OCO4)ccc2O1
COc1ccccc1-c1ccc2c(c1)O[C@@H](CN(C)C(=O)c1cccnc1)[C@@H](C)CN([C@@H](C)CO)S2(=O)=O
C[C@@H]1CN([C@H](C)CO)C(=O)c2cccc(NC(=O)Nc3cccc4ccccc34)c2O[C@@H]1CN(C)CC1CCCCC1
COc1cccc(CNC(=O)c2cc3c(c(-c4cccc(-c5ccncc5)c4)n2)[C@@H](CCO)N([S@](=O)C(C)(C)C)C3)c1
C[C@@H]1CN([C@@H](C)CO)C(=O)c2cc(NC(=O)Nc3ccc(F)cc3)ccc2O[C@@H](C)CCCCO[C@@H]1CN(C)C(=O)Cc1ccccc1
COc1ccccc1CNC(=O)C[C@@H]1CC[C@@H]2[C@H](COC[C@H](O)CN2C(=O)Nc2ccc(Cl)cc2)O1
C=C[C@](C)(O)CC/C=C(\C)C(=O)O[C@@H]1[C@@H](O[C@@](C)(C=C)CC/C=C(\C)C(=O)O[C@H]2C[C@@]3(C(=O)O[C@H]4OC[C@@H](O[C@H]5O[C@@H](CO)[C@@H](O)[C@@H](O[C@H]6O[C@@H](CO)[C@@H](O[C@H]7O[C@@H](CO)[C@@H](O)[C@@H](O)[C@@H]7O)[C@@H](O)[C@@H]6O)[C@@H]5O)[C@@H](O)[C@@H]4O)[C@@H](O)C[C@@]4(C)C(=CC[C@H]5[C@@]6(C)CC[C@@H](O[C@H]7O[C@@H](CO)[C@@H](O[C@H]8O[C@@H](CO)[C@@H](O)[C@@H](O[C@H]9OC[C@@H](O)[C@@H](O)[C@@H]9O)[C@@H]8O)[C@@H](O)[C@@H]7O)C(C)(C)[C@@H]6CC[C@@]54C)[C@@H]3CC2(C)C)OC[C@@H](O)[C@H]1O
COc1cc(CN)cc(OC)c1OC

Growth inhibition call, active:
COc1ccc2c3c([nH]c2c1)[C@@H](CO)N(Cc1ccc(cc1)Cl)C[C@]13CCN(CCc2ccccc2)CC1
C[C@@H]1CN([C@@H](C)CO)C(=O)c2cccc(NC(=O)Nc3ccc(C(F)(F)F)cc3)c2O[C@@H]1CN(C)C(=O)Nc1ccccc1
CC(C)(O)CC(=O)NCCn1ccc2ncnc(Nc3ccc(Oc4cccc(C(F)(F)F)c4)c(Cl)c3)c21
CCOC(=O)OC(C)OC(=O)C1N2C(=O)C(NC(=O)C(N)c3ccccc3)C2SC1(C)C.Cl (stereo not given)
CON=C(C(=O)NC1C(=O)N2C(C(=O)O)=C(CSC(=O)c3ccco3)CSC12)c1csc(N)n1.Cl (stereo not given)
O=C(NC1CCN(CCCCC2(C(=O)NCC(F)(F)F)c3ccccc3-c3ccccc32)CC1)c1ccccc1-c1ccc(C(F)(F)F)cc1
C[C@H]1CN([C@@H](C)CO)C(=O)c2cccc(NC(=O)Nc3ccc(C(F)(F)F)cc3)c2O[C@@H]1CN(C)C(=O)Nc1ccccc1
CCCCCCCCCC(=O)N[C@@H](Cc1c[nH]c2ccccc12)C(=O)N[C@H](CC(N)=O)C(=O)N[C@@H](CC(=O)O)C(=O)N[C@@H]1C(=O)NCC(=O)N[C@@H](CCCN)C(=O)N[C@@H](CC(=O)O)C(=O)N[C@H](C)C(=O)N[C@@H](CC(=O)O)C(=O)NCC(=O)N[C@H](CO)C(=O)N[C@@H]([C@H](C)CC(=O)O)C(=O)N[C@@H](CC(=O)c2ccccc2N)C(=O)O[C@@H]1C
Cn1cnc(CCNC(=O)C[C@@H]2CC[C@@H]3[C@H](COC[C@H](O)CN3C(=O)Nc3ccc(C(F)(F)F)cc3)O2)c1
CON=C(C(=O)NC1C(=O)N2C(C(=O)[O-])=C(COC(C)=O)CSC12)c1csc(N)n1.[Na+] (stereo not given)
O=C(C[C@H]1CC[C@H]2[C@@H](COC[C@H](O)CN2C(=O)Nc2ccc(C(F)(F)F)cc2)O1)NCCc1ccncc1
CC(C)c1onc(-c2c(Cl)cccc2Cl)c1COc1ccc(/C=C/c2cccc(C(=O)O)c2)c(Cl)c1
C[C@@H]1CN([C@H](C)CO)C(=O)CCCn2cc(nn2)CO[C@H]1CN(C)C(=O)Nc1ccc(C(F)(F)F)cc1
